From the supplement of paper PMC8728848 come the findings set out here.

Shown is part of a subset that was picked to be rich in the strongest signals.

Assay in all cases: glycan array binding signal (z-score within array); higher = stronger binding
Holding throughout (settings): glycan notation: IUPAC condensed, linker removed

Experiment [1] addresses GlcNAc(b1-4)[GlcNAc(b1-6)]GalNAc. In short, it runs like this:
(§1)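 From the Consortium for Functional Glycomics database, 3228 arrays were curated, keeping only those whose protein sequence was available. Binding is given as a within-array Z-score averaged across arrays sharing a protein sequence and across linkers. Negative Z-scores can be read as non-binding.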

Experiment [2] deals with Neu5Ac(a2-3)Gal(b1-3)GlcNAc6S. In short, it runs like this: as §1
Experiment [3] addresses Neu5Ac(a2-3)Gal(b1-4)GlcNAc(b1-3)Gal. In short, it runs like this: as §1
For experiment [4], the target named is Neu5Ac(a2-3)Gal(b1-4)GlcNAc(b1-6)[Neu5Ac(a2-3)Gal(b1-3)]GalNAc. In short, it runs like this: as §1
For experiment [5], the target named is Neu5Ac(a2-3)Gal(b1-4)[Fuc(a1-3)]GlcNAc(b1-3)GalNAc. In short, it runs like this:
as §1

Experiment [6] addresses Neu5Ac(a2-3)Gal(b1-4)[Fuc(a1-3)]GlcNAc(b1-6)[Gal(b1-3)]GalNAc. In outline: as §1
The target in experiment [7] is Neu5Ac(a2-3)[Neu5Ac(a2-6)]GalNAc. In outline: as §1
The target of experiment [8] is Neu5Ac(a2-6)Gal(b1-4)GlcNAc(b1-2)Man(a1-3)[GlcNAc(b1-2)Man(b1-4)GlcNAc(b1-2)Man(a1-6)]Man(b1-4)GlcNAc(b1-4)GlcNAc. In outline: as §1
Experiment [9] concerns the target Neu5Ac(a2-6)Gal(b1-4)GlcNAc(b1-3)Gal(b1-3)GlcNAc. In outline:
as §1

The target of another experiment is Neu5Ac(a2-6)GalNAc. In outline:
as §1

In experiment [10] the target is Neu5Ac(a2-8)Neu5Ac(a2-3)[GalNAc(b1-4)]Gal(b1-4)Glc. In outline: as §1
The target in the next experiment is Neu5Ac(b2-6)GalNAc. In outline:
as §1

In experiment [11] the target is Neu5Gc(a2-6)Gal(b1-4)GlcNAc. In outline: as §1

B1: GNAT (Pseudomonas aeruginosa), Q9HV14 (protein)
chain: MQLSHRPAETGDLETVAGFPQDRDELFYCYPKAIWPFSVAQLAAAIAERRGSTVAVHDGQVLGFANFYQWQHGDFCALGNMMVAPAARGLGVARYLIGVMENLAREQYKARLMKISCFNANAAGLLLYTQLGYQPRAIAERHDPDGRRVALIQMDKPLEP
With B1, the “glycan array binding signal (z-score)” value in [1] is -0.407; in experiment [2] it was -0.165; in experiment [3], -0.403; in [4] it was -0.097; in experiment [5] it was 2.77; in experiment [6], 5.03. For the same molecule, the “glycan array binding signal (z-score)” value was -0.405 in [7]; -0.293 in experiment [8]; -0.3 in experiment [9]; -0.404 in the experiment with Neu5Ac(a2-6)GalNAc; -0.165 in [10]; -0.413 with Neu5Ac(b2-6)GalNAc. In experiment [11], the “glycan array binding signal (z-score)” value is -0.437.
